# Results filed as inconclusive are left out. Values without a mark were called inactive. Calls of active or inactive are those of the source. The call rests on the fitted dose curve; in most records, active means well fitted inhibition curve with a large enough effect; inconclusive means small, poorly fitted or top-dose-only effect, or effect the other way; inactive means flat fitted curve, though single readings scatter.
# Target: Lysosomal acid glucosylceramidase (Homo sapiens) (UniProt P04062)
# Sequence (P04062 whole entry, looked up): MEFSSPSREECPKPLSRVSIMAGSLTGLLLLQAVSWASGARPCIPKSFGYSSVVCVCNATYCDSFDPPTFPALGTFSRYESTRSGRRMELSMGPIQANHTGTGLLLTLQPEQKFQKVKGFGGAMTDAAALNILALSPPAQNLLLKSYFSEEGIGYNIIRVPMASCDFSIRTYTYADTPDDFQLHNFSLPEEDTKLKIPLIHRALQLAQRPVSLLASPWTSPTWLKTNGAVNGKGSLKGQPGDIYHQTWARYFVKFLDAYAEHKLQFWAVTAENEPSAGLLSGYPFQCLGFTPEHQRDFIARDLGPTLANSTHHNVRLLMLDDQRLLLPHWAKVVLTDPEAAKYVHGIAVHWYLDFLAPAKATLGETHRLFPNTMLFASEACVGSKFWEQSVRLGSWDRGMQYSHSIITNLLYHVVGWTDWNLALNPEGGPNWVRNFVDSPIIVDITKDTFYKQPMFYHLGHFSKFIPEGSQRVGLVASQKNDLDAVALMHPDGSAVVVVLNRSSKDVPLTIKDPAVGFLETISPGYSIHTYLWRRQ
# Assay: qHTS Assay for Inhibitors and Activators of N370S glucocerebrosidase as a Potential Chaperone Treatment of Gaucher Disease: Activity in Non-Mutant Spleen Homogenate
# Conditions: human spleen homogenate GC, 4MU-glucoside fluorescence; series mostly up to 57.5 µM; activity change, negative = inhibition: at the top concentration
# Excerpt: NIH Chemical Genomics Center [NCGC] NIH Molecular Libraries Probe Production Centers Network [MLPCN] MLPCN Grant: MH086442-01 Assay Submitter (PI): Wei Zheng Glucocerebrosidase (GC) catalyzes the hydrolysis of beta-glucocerebroside to glucose and ceramide in lysosomes. Mutations in the glucocerebrosidase gene result in Gaucher disease, an autosomal recessive lysosomal storage disorder. Many of the mutations encountered in patients with Gaucher disease are missense alterations that may cause misfolding, decreased stability and/or mistrafficking of this lysosomal protein. […] These inhibitors include iminosugar analogs and three non-iminosugar inhibitors identified from a previous HTS of 62,000 compounds with the wild type recombinant enzyme. However, the enhancement of enzyme activity by the chaperone action of an enzyme inhibitor must be balanced against the direct inhibition of the enzyme. An enzyme activator could also function as a chaperone by binding to the enzyme and helping to correct its misfolding and mistrafficking. While activators for GC have not yet been identified, they may have better therapeutic potential than inhibitors. Therefore the discovery and development of chemical activators may provide a new strategy for the chaperone therapy. We have optimized a new assay using N370S mutant GC derived from the spleen of a Gaucher patient. […] In addition, the MLPCN compound library has expanded, which increases the chance of finding new and better probes. This confirmation assay tests for compound activity in spleen homogenate containing wildtype enzyme.
# NCGC Assay Protocol Summary: This is a fluorogenic enzyme assay with 4-methylumbelliferyl-beta-D-glucopyranoside as the substrate and wildtype glucocerebrosidase from human spleen homogenate as the enzyme preparation. Upon the hydrolysis of this fluorogenic substrate, the resulting product, […] which can be detected by a standard fluorescence plate reader. Data were normalized to the controls for basal activity (without enzyme) and 100% activity (with enzyme). The AC50 values were determined from concentration-response data modeled with the standard Hill equation. Assay buffer: 50 mM citric acid (titrated with potassium phosphate to pH 5.0), 100 mM potassium chloride, 10 mM sodium chloride, 1 mM magnesium chloride, 0.01% Tween-20. 1536-well assay protocol: (1) Add 2 ul/well of spleen homogenate (27 ug final) (2) Add 23 nL compounds in DMSO solution. The final titration was 0.5 nM to 58 uM. (3) Add 2 ul of substrate (1 mM final) (4) Incubate at 37C for 40 min. (5) Add 2 ul stop solution (1M NaOH and 1M Glycine mixture, pH 10) (6) Detect the assay plate in a ViewLux plate reader (PerkinElmer) with Ex=365 nm and Em=440nm. Keywords: Glucocerebrosidase, beta-glucosidase, Gaucher Disease, pharmacological chaperone, chaperone therapy, high throughput screening, glucocerebrosidase inhibitor, MLSMR, MLSCN, NIH Roadmap, qHTS and NCGC
Structure (SMILES),Potency,"activity change, negative = inhibition"
Cc1cc(C)cc(N(CC(=O)NC2CCCCCC2)S(=O)(=O)c2c(C)[nH]c(=O)[nH]c2=O)c1,562 nM (active),
N#Cc1ccc(S(=O)(=O)N2CCN(c3nc(-c4cccs4)nc4ccccc34)CC2)cc1,2510 nM (active),
O=S(=O)(c1ccccc1C(F)(F)F)N1CCN(c2nc(-c3cccs3)nc3ccccc23)CC1,398 nM (active),
CC(C)C(C)NC(=O)CSc1nc2scc(-c3ccco3)c2c(=O)n1-c1ccccc1 (stereo not given),,6.76%
NS(=O)(=O)c1ccc(S(=O)(=O)N2CCN(c3nc(-c4cccs4)nc4ccccc34)CC2)cc1,5010 nM (active),
O=S(=O)(c1ccc2c(c1)OCCO2)N1CCN(c2nc(-c3cccs3)nc3ccccc23)CC1,447 nM (active),
S=C(NCCCc1cnc[nH]1)NCCCN(Cc1ccc(Cl)c(Cl)c1)c1ccc(Br)cn1,355 nM (active),
O=S(=O)(c1ccc2ccccc2c1)N1CCN(c2nc(-c3cccs3)nc3ccccc23)CC1,282 nM (active),
O=S(=O)(c1ccc(Cl)cc1)N1CCN(c2nc(-c3cccs3)nc3ccccc23)CC1,1000 nM (active),
CC(C)(C)C(=O)OCCNc1nc(-c2ccccc2)nc2ccccc12,2240 nM (active),

# — PubChem BioAssay AID2592 (National Center for Advancing Translational Sciences (NCATS), 2010)
